{"source": "PubChem BioAssay (NCATS)", "note": "Records with an inconclusive call do not appear. Activity calls are given as the source filed them. Calls follow the shape of the dose curve; as a rule, active = well fitted inhibition curve with a large enough effect; inconclusive = small, poorly fitted or top-dose-only effect; inactive = no such curve, though single readings can be large or run the other way. Peptide text beside a SMILES is read from it. % is scaled to controls: 0 for no effect and ±100 for the full control effect.", "data": [{"assay": "Primary qHTS for small molecule stabilizers of the endoplasmic reticulum resident proteome: Secreted ER Calcium Modulated Protein (SERCaMP) assay (AID 1508630)", "details": "SH-SY5Y GLuc-SERCaMP (Gaussia luciferase released on ER calcium loss) secretion, thapsigargin, luminescence; series mostly up to 38.4 µM", "from_the_text": "Assay Provider: Brandon K. Harvey Ph.D.\nNational Institute on Drug Abuse, National Institutes of Health, Baltimore, MD\nEndoplasmic reticulum (ER) dysregulation is associated with human pathologies including neurodegenerative, cardiovascular, muscular, and diabetic conditions. Maintenance of ER calcium is critical for functions of the ER and its depletion can lead to loss of ER resident proteins, in a process termed exodosis. Therapeutic compounds capable of attenuating the redistribution of ER proteins under pathological conditions may slow or stop disease progression. To identify such compounds, we performed a quantitative high-throughput screen (qHTS) using the SERCaMP assay, which monitors secretion of ER resident proteins triggered by calcium depletion.\nSERCaMP was initially developed as a reporter of ER calcium homeostasis using a Gaussia luciferase with a modified signal peptide and carboxy-terminus (GLuc-SERCaMP), modifications that confer secretion of the reporter in response to ER calcium depletion (Henderson et al., 2014). The assay was used to screen 9,501 compounds, including a collection of drugs approved by the FDA (US), EMA (EU), NHI (Japan), and HC (Canada) regulatory agencies (Huang et al., 2011). Since the SERCaMP reporter reflects the exodosis phenomenon (Trychta et al., 2018a), compounds identified in the screen have the potential to prevent exodosis by different mechanisms such as stabilizing ER calcium or augmenting ERS retrieval.\n1. Henderson, M.J., Wires, E.S., Trychta, K.A., Richie, C.T., and Harvey, B.K. (2014). SERCaMP: a carboxy-terminal protein modification that enables monitoring of ER calcium homeostasis. Mol Biol Cell 25, 2828-2839.\n2. Huang, R., Southall, N., Wang, Y., Yasgar, A., Shinn, P., Jadhav, A., Nguyen, D.T., and Austin, C.P. (2011). The NCGC pharmaceutical collection: a comprehensive resource of clinically approved drugs enabling repurposing and chemical genomics. Sci Transl Med 3, 80ps16.\n3. Trychta, K.A., Back, S., Henderson, M.J., and Harvey, B.K. (2018a). KDEL Receptors Are Differentially Regulated to Maintain the ER Proteome under Calcium Deficiency. Cell Rep 25, 1829-1840 e1826.\nSEQUENCE No. (1, 2, 3, etc.); […] (e.g., Cells, Incubation, Reagent, etc.); VALUE and DESCRIPTION.\n1; Reagent; 5 uL; 1000 SH-SY5Y cells per wells\n3; Compound; 23 nL; Control inhibitor / compound library\n5; Reagent; 100 nM; Thapsigargin\n7; Reagent; 1 uL; 0.5x coelenterazine\n8; Detection; Luminescence; ViewLux imaging system\nNOTES (numbers refer to sequence above)\n1; SH-SY5Y human neuroblastoma cells stably expressing GLuc-SERCaMP (SH-SY5Y-GLuc-ASARTDL) cells were seeded in 1,536 well white tissue culture treated plates (Corning, Cat# 7464) in DMEM-high glucose-sodium pyruvate (ThermoFisher Scientific, Cat #10569) supplemented with 10% bovine growth serum (Hyclone), 10 U/ml penicillin (Gibco), 10 ug/ml streptomycin (Gibco), and 20 mM HEPES.\n2; Assay plates were incubated for 5 hour at 37C in a humidified incubator containing 5% CO2.\n3; qHTS libraries (23 nl, final concentrations of 1.53 uM, 7.67 uM, 38.3 uM) or controls (neutral control: DMSO, positive control: dantrolene) were added using a Kalypsis pin-tool Robotic System equipped with 1536 pinheads.\n4; Cells were then incubated for 16 hours at 37C, 5% CO2.\n5; Thapsigargin was added at 100 nM to deplete ER calcium stores.\n6; Cells were incubated for 4 hour (37 °C, 5% CO2)\n7; Gaussia luciferase in the medium was measured by adding 1 ul of 0.5x coelenterazine (final concentration 0.07x) prepared in Gaussia Luciferase Glow Assay Buffer (Pierce), without addition of the Cell Lysis Buffer Reagent.\n8; Luminescence was measured using a ViewLux […] CCD imaging system (Perkin Elmer) equipped with clear filters. […] The same controls were also used for the calculation of the Z' factor, a measure of assay quality control, as previously described (Zhang et al., 1999). […]", "values": [{"smiles": "O=C(O)CC/C=C\\CC[C@H]1[C@@H](N2CCCCC2)[C@@H](O)C[C@@H]1OCc1ccc(-c2ccccc2)cc1", "outcome": "inactive"}, {"smiles": "CN1Cc2c(N)cccc2C(c2ccccc2)C1", "note": "(stereo not given)", "outcome": "inactive"}, {"smiles": "CC(=O)N[C@@H](CC(=O)O)C(=O)N[C@@H](CCC(=O)O)C(=O)O", "note": "(Ac-Asp-Glu-OH)", "outcome": "inactive"}, {"smiles": "CCOC(=O)C1=CC2(CC)CCCN3CCc4c(n1c1ccccc41)C32", "note": "(stereo not given)", "outcome": "inactive"}, {"smiles": "Cc1cc(/C=C/c2ccc3cc(N(C)C)ccc3[n+]2C)c(C)n1-c1ccccc1", "outcome": "inactive"}, {"smiles": "COC(=O)C1=CO[C@@H](O[C@@H]2O[C@H](CO)[C@@H](O)[C@H](O)[C@H]2O)[C@@H]2[C@@H](C)[C@@H](O)C[C@H]12", "outcome": "inactive"}, {"smiles": "CCCCC/C=C\\C/C=C\\CCCCCCCC(=O)O", "activity change, negative = inhibition": "-23.8% [at 3.88 µM] (inactive)"}, {"smiles": "CC1=C(/C=C/C(C)=C/C=C/C(C)=C/CO)C(C)(C)CCC1", "outcome": "inactive"}, {"smiles": "Cc1ccc(Sc2cncc3sc(C(N)=O)cc23)cc1", "outcome": "inactive"}, {"smiles": "CC(C)N=c1cc2n(-c3ccc(Cl)cc3)c3ccccc3nc-2cc1Nc1ccc(Cl)cc1", "outcome": "inactive"}]}]}
